Screens (PubChem)
WT yeast gro inh = growth inhibition of WT yeast, mitochondrial fusion screen; mitochondrial fusion phenotypic screen, WT strain; inhibition, % at 10 µM; 2.1% of 190,000 active; in the data active = inhibition above about 58%; tested in S. cerevisiae
SKKanGAS inh = blocks kanamycin growth of S. pyogenes SKKanGAS strain; 1.3% of 300,000 active; BacTiter-Glo, 6 h; inhibition, % at 7.5 µM;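 active = mean replicate score, as percent of positive control median, at least 50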;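 note: strain carries kanamycin resistance gene driven by streptokinase promoter and grows in 40 µg/ml kanamycin; loss of luminescence reflects streptokinase promoter inhibition or plain growth inhibition; 0% = median of DMSO wells and 100% = positive control at its reference dose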
Platelet DG rel = modulates dense granule release in human platelets | human platelet-rich plasma, SFLLRN dense granule ATP release, luminescence | inhibition, %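 (compounds screened at 7.5 µM in platelet-rich plasma)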 | 0.22% of 300,000 active | AID 1663;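 active = mean replicate score, as percent of positive control, at or above 50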
PHOSPHO1 inh = PHOSPHO1 (human) inhibition; Q8TCT1; recombinant PHOSPHO1, absorbance phosphatase assay; inhibition, % at 13.3 µM; 1.1% of 290,000 active; in the data active = inhibition above about 60%
Target sequence (Q8TCT1 whole entry, looked up): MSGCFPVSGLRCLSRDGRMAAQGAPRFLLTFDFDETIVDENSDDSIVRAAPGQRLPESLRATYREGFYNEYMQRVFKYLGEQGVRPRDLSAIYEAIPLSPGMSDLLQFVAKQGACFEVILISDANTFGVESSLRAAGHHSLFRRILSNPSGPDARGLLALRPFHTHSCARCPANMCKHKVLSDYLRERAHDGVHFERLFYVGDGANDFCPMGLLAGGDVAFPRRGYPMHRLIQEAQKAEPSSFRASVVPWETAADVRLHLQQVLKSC
TPT1 inhibitor = C. albicans TPT1 enzyme inhibition | recombinant caTPT1, FP RNA substrate dephosphorylation | inhibition, % at 5 µM | 0.81% of 300,000 active | AID 1962;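 active = inhibition above the mean of all tested compounds plus 3 SD, set per screening campaign, cut at about 24% in these data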;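 note: plate controls were DMSO alone for no effect and ferristatin control at 100 nM for full effect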
Rtt109 Vps75 = inhibitors of Candida albicans Rtt109/Vps75 histone acetyltransferase | purified Rtt109/Vps75, ThioGlo CoA-SH fluorescence, 4 h | inhibition, % at 34.9 µM | Q5AAJ8 | 0.16% of 330,000 active;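 active = inhibition of at least 50% in every replicate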
Target sequence (Q5AAJ8 whole entry, looked up): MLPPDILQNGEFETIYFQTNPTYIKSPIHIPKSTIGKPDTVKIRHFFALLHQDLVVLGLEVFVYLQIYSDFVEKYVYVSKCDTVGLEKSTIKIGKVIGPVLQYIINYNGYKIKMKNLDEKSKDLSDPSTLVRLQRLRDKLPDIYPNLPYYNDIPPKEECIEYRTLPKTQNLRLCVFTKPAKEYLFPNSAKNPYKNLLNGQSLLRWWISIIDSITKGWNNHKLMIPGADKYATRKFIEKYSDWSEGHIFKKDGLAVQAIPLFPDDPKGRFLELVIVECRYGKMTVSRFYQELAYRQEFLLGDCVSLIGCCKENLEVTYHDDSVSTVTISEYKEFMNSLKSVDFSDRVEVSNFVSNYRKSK
* marks the source's active call; other numbers are inactive results; . = not tested or not shown. Shown are actives, neighbours in structure and some others; about 3.9% of the full set was active somewhere.

SMILES | WT yeast gro inh | SKKanGAS inh | Platelet DG rel | PHOSPHO1 inh | TPT1 inhibitor | Rtt109 Vps75
O=C(NNC(=O)c1cccs1)c1ccco1 | -9.4 | 1.4 | -0.6 | 49.0 | -1.1 | -1.7
Cc1occc1C(=O)Nc1cc(C(C)(C)C)on1 | 33.8 | 19.9 | 56.1* | 10.4 | -1.1 | 8.8
COc1cc(NC(=S)NCc2cccnc2)c(OC)cc1Cl | 5.0 | 0.0 | -3.1 | 42.1 | 1.0 | 56.3*
COc1cc(Br)cc(/C=C/c2ccc3cccc(O)c3n2)c1OC | . | 93.0* | 16.3 | 28.4 | -1.9 | -1.0
O=C1COc2ccc3ccccc3c21 | . | 5.5 | 2.1 | 20.3 | -2.6 | -0.7
CC(=O)c1c(C)[nH]c(C(=O)CSc2nnc(-c3cccs3)n2Cc2ccccc2)c1C | -8.6 | 9.6 | 14.8 | 42.2 | 5.8 | 14.5
OC(C#Cc1ccccn1)c1cccs1 (centres undefined) | -7.5 | -3.2 | 1.0 | 60.5* | -11.5 | -11.4
CC(CNC(=O)CCn1ccc2cc(S(=O)(=O)N3CCCC3)ccc21)c1ccccc1 (centres undefined) | . | -0.6 | 9.8 | 30.2 | 0.4 | 6.3
CCCc1c(C)[nH]c2ccc(NC(C)=O)cc2c1=O | 69.2* | 0.9 | -3.0 | 12.2 | -3.3 | 0.1
CC(NCc1cccnc1)c1ccccc1 (centres undefined) | . | 0.4 | -3.5 | 2.8 | -2.6 | -0.3
O=C(CCC(=O)Nc1ccccc1Cl)NN=C1CCCC1 | . | . | . | 12.3 | . | 1.7
Cc1ccc(C)c(N2CCN(C(=O)c3csc4ccccc34)CC2)c1 | 74.0* | -4.3 | -6.7 | 1.1 | 1.1 | 3.9
O=C(c1ccccc1)c1nnc(-c2ccncc2)o1 | 71.5* | -2.4 | -28.3 | -66.1 | -0.8 | -3.5
CCN(CC(=O)Nc1cccc(C#N)c1)CC(=O)Nc1cccc(OC)c1 | 3.0 | -6.8 | -0.3 | 62.9* | 1.7 | 15.9
CCc1ccc(NC(=O)c2ccc(F)c(S(=O)(=O)NCC3COc4ccccc4O3)c2)cc1 (centres undefined) | 37.0 | 49.7* | -12.2 | -16.2 | -0.8 | 9.1
O=C(O)CN1C(=O)/C(=C\c2ccccc2OCc2ccc(Cl)cc2Cl)SC1=S | . | 70.7* | 1.6 | 34.0 | -4.1 | -1.7
CCOc1ccccc1N=C1SCC(C)N1C(=O)C1CCN(c2ncnc3sc(C)c(C)c23)CC1 (centres undefined) | . | . | . | . | . | -2.0
CC(C)OC(=O)C(=O)NNc1ccccc1 | 72.2* | -8.0 | 0.2 | -43.6 | -5.2 | .
COc1ccc(Cc2[nH]n3c(=O)c(Cl)c(C)nc3c2-c2ccccc2)cc1 | 2.3 | 122.1* | -6.6 | 12.0 | -7.0 | 9.4
O=C1C(Nc2ccc(O)cc2)=C/C(=N/S(=O)(=O)c2cccs2)c2ccccc21 | 40.6 | 87.3* | -1.3 | 47.6 | . | -11.5
COC(=O)Nc1nnc(-c2ccncc2)s1 | 2.0 | -6.3 | -3.4 | 62.3* | -1.9 | -1.0
Cc1ccc(CNC(=O)Cc2ccc(NC3=NC4CS(=O)(=O)CC4S3)cc2)cc1 (centres undefined) | . | -0.1 | -3.9 | 7.0 | -0.8 | -2.4
CCn1c(COc2ccccc2C)nnc1SCC(=O)O | -7.4 | 6.6 | 2.0 | 39.0 | 0.1 | 3.0
COc1cc(NC(=O)CCS(=O)(=O)c2ccc3c(c2)oc(=O)n3C)cc(OC)c1OC | . | -1.2 | 4.1 | 22.6 | -1.7 | 0.7
O=C(NC(Cc1ccccc1)C(=O)O)/C(=C\c1cccc([N+](=O)[O-])c1)NC(=O)c1ccco1 (centres undefined) | . | -0.8 | -2.4 | 52.7 | -0.9 | 18.9
SMILES | WT yeast gro inh | SKKanGAS inh | Platelet DG rel | PHOSPHO1 inh | TPT1 inhibitor | Rtt109 Vps75
COc1cc(CN2CCNC(=O)C2CC(=O)NCCCC2CCCC2)cc(OC)c1 (centres undefined) | . | 2.0 | 1.5 | 36.8 | -3.7 | 6.5
Cc1nc(N2CCCCC2)c2c(C)c(C(=O)Nc3ccccc3C(F)(F)F)sc2n1 | 65.9* | 9.1 | -1.3 | -31.1 | 1.4 | 3.5
COc1ccc2nc(SCC(N)=O)cc(C)c2c1 | 14.9 | -11.4 | -17.3 | 10.6 | -0.2 | -6.0
CCCc1cc(=O)[nH]c(SCC(=O)N2c3ccccc3NC(=O)C2(C)C)n1 | . | . | . | . | . | 5.1
CCC(C)COC(=O)C(C#N)c1nc2ccccc2nc1N1CCCCC1 (centres undefined) | 48.6 | 52.8* | 13.5 | 9.6 | 11.7 | -4.5
Cc1ccc2nc3c(cc(C(=O)NC4CCS(=O)(=O)C4)n3Cc3ccccc3)c(=O)n2c1 (centres undefined) | . | 3.2 | 21.3 | 61.6* | -0.8 | -22.3
CC(C)c1ccc(NC(=S)NCc2cccs2)cc1 | 67.4* | -12.7 | -3.8 | 33.4 | 1.5 | 11.4
CCOc1ccc(/C=N/NC(=S)NC2CC3C=CC2C3)cc1 (centres undefined) | . | 64.2* | -5.4 | 29.8 | -3.0 | -2.5
Cc1cc(Cl)ccc1N=c1ssnc1Cl | 11.6 | 2.6 | 0.8 | 95.8* | -2.8 | 0.6
COc1cc(-c2nn3c(COc4ccccc4)nnc3s2)cc(OC)c1OC | 14.5 | 5.2 | 6.6 | 73.8* | 2.8 | 2.0
Cc1ccc(Cl)cc1Nc1nc(-c2sc(NC(=O)c3cccc(Cl)c3)nc2C)cs1 | 27.8 | 19.5 | 2.0 | -31.5 | 5.8 | .
Cc1cccc(N2CCN(C(=O)c3ccc(N4CCCC4=O)cc3)CC2C)c1 (centres undefined) | 9.7 | 1.8 | -0.9 | 49.5 | 0.6 | -1.8
Cc1cc(C)cc(NC(=O)C(=O)NCCCN2CCCC2=O)c1 | . | -9.3 | 6.8 | . | -2.8 | 9.3
COc1cc(/C=C2\CCC/C(=C\c3ccc(O)c(OC)c3)C2=O)ccc1O | . | 64.6* | 4.2 | 22.9 | 10.7 | 3.4
CCCCN1CC(=O)N2[C@H]3c4cc(Cl)ccc4OC[C@@H]3[C@H](c3ccccc3)[C@]2(C)C1=O | . | . | . | . | . | 4.5
CCOC(=O)C1(CCC(C)C)CC(CSc2nc3ccccc3[nH]2)OC1=O (centres undefined) | 24.7 | 2.9 | 1.3 | 71.2* | 0.1 | 2.0
COc1ccc(S(=O)(=O)N2CCOCC2)cc1C(=O)N1CCCCC1 | . | 0.1 | -1.1 | -6.7 | -0.7 | 1.1
Nc1ccccc1-c1nnn(CC(=O)Nc2ccc3c(c2)OCCO3)n1 | . | -1.9 | -7.5 | 34.4 | -5.0 | -0.6
CCOC(=O)c1nn(-c2ccc(F)cc2)c(=O)cc1OCC(=O)Nc1ccc(F)c(F)c1 | . | 11.3 | 2.7 | . | 0.0 | -0.7
C=C(C)COc1ccc(-c2nc(N)ncc2-c2ccc(Br)cc2)c(O)c1 | . | 96.4* | -1.8 | 40.4 | 0.2 | -2.9
O=C(NCc1ccccc1Cl)c1cnccn1 | 74.9* | -5.7 | -1.8 | 6.0 | 1.4 | -4.1
Cc1oc(C)c2c(=O)ccc3c(c12)OC(N)=C(C#N)C3c1ccccc1 (centres undefined) | -1.0 | 11.1 | 13.6 | 1.8 | 3.9 | 10.3
CC(C)CCn1c(N2CCN(c3cccc(Cl)c3)CC2)nc2c1c(=O)[nH]c(=O)n2C | 61.9* | 45.4 | -0.1 | -15.8 | -3.2 | -0.6
Oc1c(CN2CCc3ccccc3C2)cc(Cl)c2cccnc12 | 45.0 | 89.3* | -19.5 | 30.5 | -1.9 | 6.7
C=CCC1S/C(=N/N=C/c2cccs2)NC1=O (centres undefined) | -0.3 | -2.7 | -5.3 | 4.9 | -1.8 | 4.2
COc1ccc(-n2c(-c3ccco3)n[nH]c2=S)cc1 | -4.5 | 0.6 | 0.3 | 99.0* | -0.8 | 2.7
